Screening results deposited in PubChem by The Scripps Research Institute Molecular Screening Center.
Compounds with a hit are over-represented: about 3.5% of the library has one in this group of screens.
MITF inh = human MITF inhibition, primary screen | O75030 | AlphaScreen MITF homodimerization, bead proximity signal | inhibition, % at 2.6 µM | 0.91% of 650,000 active; in the data active means inhibition above about 50%;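 further: 0% = vehicle wells with protein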
TEAD-YAP inh = TEAD-YAP interaction inhibition; 1.4% of 640,000 active; inhibition, % at 9.12 µM; HEK-TIYL cells, TEAD-Gal4/YAP UAS-luciferase luminescence; AID 1259422; in the data active means inhibition above about 32%;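 further: 0% = median of test compound wells and 100% = reference inhibitor wells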
FBW7 activator = human FBW7 E3 ligase activation, primary screen. normalized activity (activation), % at 26.1 µM. 0.13% of 650,000 active. AlphaScreen FBW7–phospho-cyclin E peptide binding, activator screen. Q969H0. AID 1259310; in the data active means normalized activity above about 1.9%;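 further: purified mutant Fbw7 with reduced substrate affinity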
Target sequence (Q969H0 whole entry, looked up): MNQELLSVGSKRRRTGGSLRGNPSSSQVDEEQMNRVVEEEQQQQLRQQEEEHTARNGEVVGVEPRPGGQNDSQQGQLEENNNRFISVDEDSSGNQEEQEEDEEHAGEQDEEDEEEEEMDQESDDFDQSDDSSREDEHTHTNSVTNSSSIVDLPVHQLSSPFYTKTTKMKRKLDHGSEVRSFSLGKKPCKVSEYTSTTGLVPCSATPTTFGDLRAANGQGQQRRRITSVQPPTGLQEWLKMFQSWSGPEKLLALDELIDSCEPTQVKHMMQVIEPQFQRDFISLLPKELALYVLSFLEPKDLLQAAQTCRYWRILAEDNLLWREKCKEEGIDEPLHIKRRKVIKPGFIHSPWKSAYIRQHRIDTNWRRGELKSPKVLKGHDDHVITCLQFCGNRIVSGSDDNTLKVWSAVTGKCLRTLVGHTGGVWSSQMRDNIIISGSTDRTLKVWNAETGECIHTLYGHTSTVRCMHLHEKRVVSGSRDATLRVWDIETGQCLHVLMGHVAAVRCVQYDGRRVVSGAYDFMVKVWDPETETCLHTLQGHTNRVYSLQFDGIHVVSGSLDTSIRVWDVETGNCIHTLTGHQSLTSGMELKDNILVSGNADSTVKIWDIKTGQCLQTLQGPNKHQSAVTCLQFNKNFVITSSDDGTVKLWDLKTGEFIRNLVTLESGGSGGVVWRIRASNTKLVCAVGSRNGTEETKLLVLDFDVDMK
GPR151 activ = activators of human GPR151. AID 1508602. PathHunter beta-arrestin GPR151 cells, luminescence. 1% of 650,000 active. Q8TDV0. activation, % at 11.2 µM; in the data active means activation above about 4.9%;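 further: 0% = median of compound wells and 100% = cells with positive control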
* marks the source's active call; other numbers are inactive results; ! = not confirmed by another sample.

SMILES	MITF inh	TEAD-YAP inh	FBW7 activator	GPR151 activ
Cc1ccccc1-n1nc2c(c1NC(=O)c1cccc(F)c1)CS(=O)(=O)C2	2	-8	0	-1
COc1cc2cc(C#N)c(SCC(=O)NCc3cccs3)nc2cc1OC	-8	-2	0	-1
CN(C)CCNCCOCCOc1ccccc1C#N	-11	-7	0	-1
CCCc1ccc(C(=O)Nc2nc3ccccc3s2)cc1	3	38*	0	-3
COc1ccc(C(C)C)cc1S(=O)(=O)N(C)C1CCCCC1	1	12	1	-1
Cc1sc2ncnc(NCC3COc4ccccc4O3)c2c1C (stereo not drawn)	5	48*	0	0
CCCN1CCN(c2cc(Nc3cccc(OC)c3)c3c4c(onc24)-c2ccccc2C3=O)CC1	61*	6	0	2
O=C(Cc1ccccc1)NC(c1ccccc1)c1ccc2cccnc2c1O (stereo not drawn)	28	58*	-2	-1
COc1ccc2cc(CN(CC3CCCO3)C(=O)Nc3ccccc3OC)c(=O)[nH]c2c1 (stereo not drawn)	2	54*	0	-1
O=C(Nc1ccc(-c2nc3cccnc3s2)cc1)C1CC1	10	75*	0	-4
CC(=O)Nc1c(C(=O)Nc2ccc(C)cc2)oc2ccccc12	-6	-27	1	-1
O=C(N/N=C/c1ccccc1)c1cccc(O)c1	13	34*	0	-2
CC1=C(C(N)=O)C(c2ccco2)C(C#N)=C(SCC(=O)Nc2ccc(Cl)c(Cl)c2)N1 (stereo not drawn)	9	-1	0	2
COc1ccc(Oc2nc3c(C)cccn3c(=O)c2/C=C(\C#N)C(=O)N2CCOCC2)cc1	9	15	0	0
Cc1cc(C)n(Cc2ccc(C(=O)N/N=C/c3ccc(O)cc3O)cc2)n1	19	61*	-1	0
COC(=O)c1ccccc1NC(=O)NNC(=O)c1cc2ccccc2cc1O	8	1	0	2
CCOc1ccccc1NS(=O)(=O)c1ccc2c(c1)OCCN2C	-3	-9	0	-1
CCOC(=O)c1c(NC(=O)CC)sc2c1CCC/C2=N/O	-9	-2	0	-1
O=C(OCC(=O)N1CCCCCC1)c1cc(O)c(O)c(O)c1	91*	-2	0	1
CCOc1ccc(C2c3c([nH][nH]c3=O)CC(C)(O)C2C(=O)OC)cc1 (stereo not drawn)	15	9	0	0
Oc1c(C(c2ccccn2)N2CCCCC2)ccc2cccnc12 (stereo not drawn)	99*	39*	0	0
Nn1c(CSc2nc3ccccc3o2)nnc1CSc1nc2ccccc2o1	0	4	0	-1
Cc1ccc(OCC(O)Cn2c(C3CC(=O)N(c4ccccc4F)C3)nc3ccccc32)cc1C (stereo not drawn)	16	32*	1	0
OCCNc1nc(Nc2ccc(N3CCOCC3)cc2)nc2c1ncn2-c1ccsc1	2	60*	0	0
N#Cc1ccc(CSC2=Nc3ccccc3C3CC=NN23)cc1 (stereo not drawn)	11	-3	0	-1
SMILES	MITF inh	TEAD-YAP inh	FBW7 activator	GPR151 activ
CC(C)(C)C1CCc2c(sc(NC(=O)c3cccc(Cl)c3)c2C(=O)O)C1 (stereo not drawn)	9	53*	0	-2
COc1cccc(C2C=C(c3ccc(C)cc3)Nc3ncnn32)c1 (stereo not drawn)	16	54*	0	2
CCN1C(=O)N(CC)C2C1NC(=O)N2CC (stereo not drawn)	-16	0	0	-1
Cc1cc(C)c2c(c1)Cc1cc3ccccc3nc1-2	5	-15	0	1
Cc1ccsc1C1C=C(c2ccc(Br)cc2)Nc2nnnn21 (stereo not drawn)	-15	-8	0	-1
Cc1cccc(C(=O)Nc2nc3ccccc3[nH]2)c1	7	32*	0	-5
CCN(CC)C(=O)C1CCCN(c2cccc(C(=O)NCCN(C(C)C)C(C)C)c2)C1 (stereo not drawn)	-10	-1	0	1
CNC(=O)c1ccccc1Nc1cc(Nc2ccc3[nH]c(=O)oc3c2)ncc1C(F)(F)F	11	33*	0	1
N/C(=N\OC(=O)CCCN1C(=O)CCC1=O)c1ccc(Br)cc1	-2	-32	0	1
O=C(NN1C(=O)c2cccc3c([N+](=O)[O-])ccc(c23)C1=O)c1ccc([N+](=O)[O-])cc1	17	8	2.6*	0
Cc1ccc(N=Cc2cccc(O)c2O)cc1F	-1	5	0	-1
CC(C)CC(=O)NC(c1ccc2c(c1)OCO2)c1ccc2cccnc2c1O (stereo not drawn)	22	84*	-1	-1
COc1ccc(CCNc2cc(-c3cccc(N)c3)nc(N)n2)cc1	13	35*	0	1
N=c1sc2c(n1CC(=O)c1ccccc1)CCCC2	-10	91*	0	-11
CC(C)(C)OC(=O)N1CCCC(c2ccnc3cc(C(C)(C)C)nn23)C1 (stereo not drawn)	9	7	2.1*	-1
C=CCN1C(=O)c2oc3ccccc3c(=O)c2C1c1ccc(O)c(OC)c1 (stereo not drawn)	2	-4	0	1
O=C(/C=C/Nc1ccc([N+](=O)[O-])cc1Br)c1ccccc1	7	43*	0	-1
COc1ccc(CSc2n[nH]c(C)n2)cc1Br	5	34*	0	-1
O=C(COC(=O)C(Cc1c[nH]c2ccccc12)NC(=O)c1ccc(Br)cc1)c1ccc(Br)cc1 (stereo not drawn)	2	3	0	-1
COc1ccc2cc3cc(C(=O)Nc4cc(OC)c(OC)c(OC)c4)oc3nc2c1	7	58*	0	1
CCOC(=O)CC(NC(=O)c1ccc(F)cc1)c1ccccc1Cl (stereo not drawn)	-9	-5	0	-1
CC(C)NCCCOc1ccc(Cl)cc1Br	14	32*	0	-1
CC(C)n1cnc2c(NCc3ccccc3)nc(Nc3cccc(N(C)C)c3)nc21	8	-11	1	-2
C#CC(O)(c1ccc(OC)cc1OC)c1ccc(OC)cc1OC	0	33*	0	-2
OCCOCCN1CCN(Cc2cccc3ccccc23)CC1	6	-1	0	1
SMILES	MITF inh	TEAD-YAP inh	FBW7 activator	GPR151 activ
COc1ccccc1-c1ccc(=O)n(CC(=O)Nc2ccc(C(=O)N3CCCC3)cc2)n1	4	-3	4.1*	-1
COc1ccc(-c2nnc(C3CCN(S(=O)(=O)c4ccc(C)cc4)CC3)o2)cc1	-9	8	0	0
COc1ccc2c(c1)nc(SCc1ccccc1)n2C	12	-71	2.0*	-1
C=C(C)COc1ccc2c(C)c(C)c(=O)oc2c1	6	-12	0	-1
CCCNc1nc(Nc2ccc(-n3ccnc3)cc2)nc2c1ncn2-c1ccsc1	-8	51*	0	-1
COc1ccccc1N1CCN(CC(O)COc2cccc3ccccc23)CC1 (stereo not drawn)	12	38*!	0	0
CCCOc1ccc(N2CCN(C(=O)COc3ccc(F)cc3)CC2)nn1	-5	7	3.3*	1
COC(=O)C1=C(C(=O)OC)SC(=C2C(=S)C(C)(C)N(C(=O)c3ccccc3)c3ccc(C)cc32)S1	-3	-6	0	1
O=[N+]([O-])c1cc([N+](=O)[O-])c2cccnc2c1Oc1ccccc1O	68*	-27	-1	-1
O=C(O)c1cc(N/N=C/c2ccc(F)cc2)ccc1Cl	4	-59	0	-1
CCCNc1nc(Nc2cnccn2)nc2c1ncn2C(C)C	5	46*	0	3
